For ten molecules, outcome and AC50 results are on record in PubChem BioAssay (EPA / NIEHS).

SMILES strings stand for the structures. Results filed as inconclusive are left out. The source made the active and inactive calls. Rule for the calls, unless noted: active = hit-call score of the fitted dose curve at least 0.9, where 1 is the maximum; inconclusive = response in the unintended direction; inactive = score below 0.9.

One assay deals with zebrafish Peroxisome Proliferator-activated Receptor gamma (PPARg), gene 557037. Briefly: ATG_zfPPARg_XSP2: Attagene TRANS-FACTORIAL Multi-Species (XSP2) HepG2 Assay for zebrafish Peroxisome Proliferator-activated Receptor gamma (PPARg) (AID 2283833).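 Note: actives increase reporter signal over DMSO so AC50 reflects activation.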 The gist of the method:
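HepG2 cells transiently transfected with GAL4-UAS reporter units expressing a zebrafish PPARg–GAL4 chimera; compound exposure 24 h. Reporter mRNA quantified by RT-PCR with fluorescent labelling and capillary electrophoresis; gain of signal fitted relative to DMSO baseline.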
For `COc1ccc(-c2coc3cc(O)cc(O)c3c2=O)cc1`, the molecule was called inactive.

Turning to `N#Cc1ccc(C2CCCc3cncn32)cc1` (stereo not drawn), the molecule was called inactive.

As for `CCCCCCCCCCCCc1ccc(O)cc1`, the result was inactive.

Regarding `Oc1ccc(-c2ccccc2)c(Cl)c1`, the molecule was called inactive.

Regarding `Oc1ccccc1Cc1ccccc1O`, the molecule was classed as inactive.

`CC(CCC(=O)O)(c1ccc(O)cc1)c1ccc(O)cc1`: the call was inactive.

`C=C1C[C@H]2[C@@H]3C=C(C)C4=CC(=O)CC[C@]4(C)[C@H]3CC[C@]2(C)[C@@]1(OC(C)=O)C(C)=O`: the call was inactive.

As to `COc1ccc(C(=O)c2ccccc2)c(O)c1`, the call was inactive.

On to `O=C(O)/C=C/c1ccccc1`, for which the molecule was classed as inactive.

For another assay, the system named is turtle Thyroid Hormone Receptor, alpha (TRa), gene 101949057. Kind of assay: ATG_trTRa_XSP2: Attagene TRANS-FACTORIAL Multi-Species (XSP1) HepG2 Assay for turtle Thyroid Hormone Receptor, alpha (TRa) (AID 2283834).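 Note: hits raise reporter mRNA over the DMSO baseline so AC50 marks activators.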 The method, then:
ATG_XSP2_multi-species_TRANS is a cell-based, multiplexed assay created by modifying the existing Attagene TRANS-FACTORIAL system to include a panel of nuclear receptors from some or all the following species: human (Homo sapiens), mouse (Mus musculus), frog (Xenopus laevis), zebrafish (Danio rerio), chicken (Gallus gallus), and turtle (Chrysemys picta). The ECOTOX-FACTORIAL format uses HepG2, a human liver cell line, with measurements taken at 24 hours after chemical dosing in a 24-well plate. Xsp2 included 3 nM 6-alpha-fluorotestosterone and 1.5 nM norgestrel to stimulate the androgen receptor.ATG_trTRa_XSP2 is one of 29 assay components measured or calculated from the ATG_XSP2_multi-species_TRANS assay. It is designed to make measurements of mRNA induction, a form of inducible reporter, as detected with fluorescence intensity signals by Reverse transcription polymerase chain reaction (RT-PCR) and Capillary electrophoresis technology.The assay endpoint ATG_trTRa_XSP2 was analyzed in the positive analysis fitting direction relative to DMSO as the negative control and baseline of activity. Using a type of inducible reporter, measures of mRNA for gain-of-signal activity can be used to understand the reporter gene at the transcription factor-level as they relate to the gene TR. Furthermore, this assay endpoint can be referred to as a primary readout, because this assay has produced multiple assay endpoints where this one serves a reporter gene function. To generalize the intended target to other relatable targets, this assay endpoint is annotated to the nuclear receptor intended target family, where the subfamily is non-steroidal.
Human liver HepG2 cells are transiently transfected with multiple reporter transcription units (MRTUs) in 6-well plates using FuGene 6 reagent (Roche; 3 ml FuGene/1 mg DNA). The MRTU constructs are regulated by a cis-regulating element (promoter). […] A major difference between the CIS and TRANS system is that in CIS activities of endogenous TFs are measured, whereas the TRANS assay evaluates changes in activities of exogenous, chimeric NR-Gal4 proteins. […] At the end of 24 hour incubation, total RNA was isolated using TriZol reagent (Invitrogen). The isolated RNA is then reverse-transcribed using oligo(dT) primer and Mo-MLV reverse transcriptase (Invitrogen) with DNAse I (Ambion) treatment for 30 min. The one-tenth of the produced cDNA was amplified by PCR using Taq DNA polymerase (Invitrogen) and two reporter sequence-specific primers. The PCR products were fluorescently labeled by primer extension with 6-arboxyfluorescein (6-FAM) 5'-labeled reporter sequence-specific primer (2 min at 95 C, 20 s at 68 C and 10 min at 72 C) and these products were digested with 5U of HpaI (New England Biolabs) for 2h at 37 C. The fragments were purified using Qiaquick PCR columns (Qiagen), analyzed on an ABI 3130xL genetic analyzer (Applied Biosystems) with peak positions identified by using a set of X-rhodamine (ROX)-labeled MapMarker1000 molecular weight standards (BioVentures). The raw capillary electrophoresis data was processed using Attagraph software (Attagene).
For the molecule `COc1ccc(-c2coc3cc(O)cc(O)c3c2=O)cc1`, the molecule was called inactive.

For `N#Cc1ccc(C2CCCc3cncn32)cc1` (stereo not drawn), the result was inactive.

Regarding `CC(C)(C)NC(=O)[C@H]1CC[C@H]2[C@@H]3CC[C@H]4NC(=O)C=C[C@]4(C)[C@H]3CC[C@]12C`, the AC50 (commonly the midpoint of the concentration-response curve, whichever way the signal moves) is 25.9 µM (active).

In the case of `CCCCCCCCCCCCc1ccc(O)cc1`, the molecule was classed as inactive.

As to `Oc1ccc(-c2ccccc2)c(Cl)c1`, the outcome was inactive.

Regarding `Oc1ccccc1Cc1ccccc1O`, the outcome was inactive.

With `CC(CCC(=O)O)(c1ccc(O)cc1)c1ccc(O)cc1`, the molecule was classed as inactive.

Regarding `C=C1C[C@H]2[C@@H]3C=C(C)C4=CC(=O)CC[C@]4(C)[C@H]3CC[C@]2(C)[C@@]1(OC(C)=O)C(C)=O`, the result was inactive.

For the molecule `COc1ccc(C(=O)c2ccccc2)c(O)c1`, the result was inactive.

Tested on in the next assay: not listed separately
Briefly: ATG_M_61_XSP2: Attagene TRANS-FACTORIAL Multi-Species (XSP2) HepG2 Assay for M61 Transcription Factor (Internal Marker) (AID 2283835; active = hit-call score of the fitted dose curve at least 0.9, where 1 is the maximum; inactive = score below 0.9;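 note: active means a rise in signal above the DMSO baseline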). In outline: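 Internal background marker, read as RT-PCR/capillary-electrophoresis reporter mRNA 24 h post-dose in transiently transfected HepG2 cells. Androgen receptor stimulated with 3 nM 6-alpha-fluorotestosterone plus 1.5 nM norgestrel; gain of signal versus DMSO analysed.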
`COc1ccc(-c2coc3cc(O)cc(O)c3c2=O)cc1`: the outcome was inactive.

With `N#Cc1ccc(C2CCCc3cncn32)cc1` (stereo not drawn), the outcome was inactive.

With `CC(C)(C)NC(=O)[C@H]1CC[C@H]2[C@@H]3CC[C@H]4NC(=O)C=C[C@]4(C)[C@H]3CC[C@]12C`, the outcome was inactive.

Turning to `CCCCCCCCCCCCc1ccc(O)cc1`, the molecule was classed as inactive.

Turning to `Oc1ccccc1Cc1ccccc1O`, the molecule was classed as inactive.

`CC(CCC(=O)O)(c1ccc(O)cc1)c1ccc(O)cc1`: the call was inactive.

For `COc1ccc(C(=O)c2ccccc2)c(O)c1`, the outcome was inactive.

The target in another assay is zebrafish Thyroid Hormone Receptor beta (TRb), thrb (gene 30607) (UniProt Q9PVE4). Briefly: ATG_zfTRb_XSP2: Attagene TRANS-FACTORIAL Multi-Species (XSP1) HepG2 Assay for zebrafish Thyroid Hormone Receptor beta (TRb) (AID 2283836). The gist of the method: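 Reporter transcripts measured by RT-PCR, 6-FAM labelling, HpaI digestion and capillary electrophoresis after 24 h chemical exposure. Human HepG2 cells carry an exogenous zebrafish TRb-GAL4 chimera; medium included 3 nM 6-alpha-fluorotestosterone plus 1.5 nM norgestrel.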
zebrafish Thyroid Hormone Receptor beta (TRb), thrb (gene 30607), sequence (Q9PVE4 whole entry, looked up, the tested form may be a part): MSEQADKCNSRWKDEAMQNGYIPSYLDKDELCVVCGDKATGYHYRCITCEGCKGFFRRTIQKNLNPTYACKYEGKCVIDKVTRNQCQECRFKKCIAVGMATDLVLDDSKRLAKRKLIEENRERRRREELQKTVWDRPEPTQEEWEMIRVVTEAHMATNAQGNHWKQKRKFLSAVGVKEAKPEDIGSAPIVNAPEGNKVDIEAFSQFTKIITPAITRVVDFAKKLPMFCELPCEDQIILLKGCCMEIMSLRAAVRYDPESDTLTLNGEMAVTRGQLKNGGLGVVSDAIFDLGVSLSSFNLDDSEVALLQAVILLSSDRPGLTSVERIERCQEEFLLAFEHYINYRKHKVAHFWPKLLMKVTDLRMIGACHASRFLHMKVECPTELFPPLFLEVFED
On to `COc1ccc(-c2coc3cc(O)cc(O)c3c2=O)cc1`, for which the molecule was called inactive.

Consider `N#Cc1ccc(C2CCCc3cncn32)cc1` (stereo not drawn), for which the result was inactive.

For `CCCCCCCCCCCCc1ccc(O)cc1`, the molecule was classed as inactive.

Take `Oc1ccc(-c2ccccc2)c(Cl)c1`: the molecule was called inactive.

Take `Oc1ccccc1Cc1ccccc1O`: the call was inactive.

Take `CC(CCC(=O)O)(c1ccc(O)cc1)c1ccc(O)cc1`: the molecule was called inactive.

As for `COc1ccc(C(=O)c2ccccc2)c(O)c1`, the call was inactive.

As to `O=C(O)/C=C/c1ccccc1`, the molecule was called inactive.
